What all share (experiment): DAPPL (digital affinity profiling via proximity ligation, sequencing); 10 mM Tris-HCl pH 7.5, 50 mM NaCl, 1 mM DTT, 4% glycerol, room temperature, 30 min; GST-TFs on glutathione beads, 16-mer random dsDNA library, 0.1% formaldehyde crosslink after washing; high values mean tight binding
What all share (conditions): protein: recombinant; tags: N-terminal GST; dsDNA, one strand shown

One experiment deals with T1, FLI1 (Homo sapiens, UniProt Q01543 1-452).
T1 sequence: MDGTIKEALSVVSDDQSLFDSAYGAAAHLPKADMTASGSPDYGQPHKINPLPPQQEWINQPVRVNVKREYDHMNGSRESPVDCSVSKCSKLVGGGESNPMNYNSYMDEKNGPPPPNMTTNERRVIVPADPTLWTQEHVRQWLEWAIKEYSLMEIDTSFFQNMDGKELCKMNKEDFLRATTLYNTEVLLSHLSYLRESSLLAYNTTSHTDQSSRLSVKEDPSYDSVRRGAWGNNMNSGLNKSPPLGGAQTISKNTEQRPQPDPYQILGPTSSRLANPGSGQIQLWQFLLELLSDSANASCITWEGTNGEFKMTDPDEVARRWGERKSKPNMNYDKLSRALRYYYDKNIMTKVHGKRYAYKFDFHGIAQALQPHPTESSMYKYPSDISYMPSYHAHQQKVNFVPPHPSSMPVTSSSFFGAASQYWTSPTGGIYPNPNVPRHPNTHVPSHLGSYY
An outline of the steps:
(§1)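 Beads coated with glutathione captured GST-fused human transcription factors that had been expressed in yeast, and the factors were then given DNA barcodes and pooled with a tag-only sample. The pools were incubated with 200 nmole of a random double-stranded 16-mer DNA library in Tris/NaCl/DTT/glycerol buffer for 30 min at room temperature, washed, crosslinked with 0.1% formaldehyde and proximity-ligated with BsaI/T4 ligase at 37 °C for 1 h. PCR amplification and Illumina NextSeq500 sequencing came last. Binding signal is each hexamer's read frequency for a factor divided by its frequency for the tag-only sample.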

The next experiment addresses T2, ELK1 (Homo sapiens, UniProt P19419 1-428).
T2 sequence: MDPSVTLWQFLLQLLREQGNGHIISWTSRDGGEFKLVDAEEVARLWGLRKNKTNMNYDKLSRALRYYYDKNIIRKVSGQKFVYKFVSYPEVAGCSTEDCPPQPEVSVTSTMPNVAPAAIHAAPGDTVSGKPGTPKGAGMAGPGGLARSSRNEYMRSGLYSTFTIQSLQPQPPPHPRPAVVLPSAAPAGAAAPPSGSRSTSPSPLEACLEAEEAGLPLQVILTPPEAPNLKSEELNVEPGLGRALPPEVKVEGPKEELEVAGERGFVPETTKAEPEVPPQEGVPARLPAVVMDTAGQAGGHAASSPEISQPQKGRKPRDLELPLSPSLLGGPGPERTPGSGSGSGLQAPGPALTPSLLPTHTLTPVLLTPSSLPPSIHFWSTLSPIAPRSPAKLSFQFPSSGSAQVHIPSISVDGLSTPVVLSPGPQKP
An outline of the steps: as §1

In another experiment the target is T3, GABPA (Homo sapiens, UniProt Q06546 1-454).
T3 sequence: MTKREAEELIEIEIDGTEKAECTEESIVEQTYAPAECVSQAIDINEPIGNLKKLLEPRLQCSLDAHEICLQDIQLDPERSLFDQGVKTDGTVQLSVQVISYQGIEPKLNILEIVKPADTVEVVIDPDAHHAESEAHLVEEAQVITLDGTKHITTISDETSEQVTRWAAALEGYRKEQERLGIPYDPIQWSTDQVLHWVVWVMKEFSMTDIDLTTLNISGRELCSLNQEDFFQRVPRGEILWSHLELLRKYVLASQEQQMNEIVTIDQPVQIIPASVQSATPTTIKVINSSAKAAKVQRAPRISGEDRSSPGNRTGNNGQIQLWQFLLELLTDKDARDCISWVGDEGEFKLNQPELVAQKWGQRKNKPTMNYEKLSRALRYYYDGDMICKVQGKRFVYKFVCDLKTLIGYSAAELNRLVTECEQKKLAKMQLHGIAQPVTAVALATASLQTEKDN
The essentials:
as §1

Another experiment addresses T4, ERG (Homo sapiens, UniProt P11308 1-479).
T4 sequence: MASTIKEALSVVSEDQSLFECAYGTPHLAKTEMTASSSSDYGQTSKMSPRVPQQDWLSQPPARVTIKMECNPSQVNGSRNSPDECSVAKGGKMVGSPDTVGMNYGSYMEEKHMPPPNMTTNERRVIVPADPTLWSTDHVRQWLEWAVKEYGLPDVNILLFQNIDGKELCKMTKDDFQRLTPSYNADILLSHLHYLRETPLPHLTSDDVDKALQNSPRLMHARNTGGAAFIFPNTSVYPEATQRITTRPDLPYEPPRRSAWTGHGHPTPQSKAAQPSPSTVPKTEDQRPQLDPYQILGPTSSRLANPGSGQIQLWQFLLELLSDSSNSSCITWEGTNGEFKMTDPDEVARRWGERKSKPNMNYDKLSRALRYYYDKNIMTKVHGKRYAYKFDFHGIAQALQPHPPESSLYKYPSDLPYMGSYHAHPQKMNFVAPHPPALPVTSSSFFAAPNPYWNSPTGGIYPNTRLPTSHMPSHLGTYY
The essentials: as §1

Another experiment concerns the target ELF1 (Homo sapiens, UniProt P32519 1-619). The essentials:
as §1

Another experiment deals with T5, EHF (Homo sapiens, UniProt Q9NZC4 1-300).
T5 sequence: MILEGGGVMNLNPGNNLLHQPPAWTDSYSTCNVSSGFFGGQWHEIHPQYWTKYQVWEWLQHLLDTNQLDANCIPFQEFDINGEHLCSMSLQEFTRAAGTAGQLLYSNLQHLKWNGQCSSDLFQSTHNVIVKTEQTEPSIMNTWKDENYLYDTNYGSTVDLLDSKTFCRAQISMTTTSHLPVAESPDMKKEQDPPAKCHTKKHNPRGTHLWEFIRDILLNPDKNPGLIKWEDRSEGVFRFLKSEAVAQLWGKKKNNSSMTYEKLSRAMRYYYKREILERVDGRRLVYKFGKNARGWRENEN
The essentials: as §1

Another experiment concerns the target SPI1 (Homo sapiens, UniProt P17947 1-270). The essentials:
as §1

For another experiment, the target named is SPIB (Homo sapiens, UniProt Q01892 1-262). An outline of the steps: as §1
SPIB, sequence (Q01892 whole entry): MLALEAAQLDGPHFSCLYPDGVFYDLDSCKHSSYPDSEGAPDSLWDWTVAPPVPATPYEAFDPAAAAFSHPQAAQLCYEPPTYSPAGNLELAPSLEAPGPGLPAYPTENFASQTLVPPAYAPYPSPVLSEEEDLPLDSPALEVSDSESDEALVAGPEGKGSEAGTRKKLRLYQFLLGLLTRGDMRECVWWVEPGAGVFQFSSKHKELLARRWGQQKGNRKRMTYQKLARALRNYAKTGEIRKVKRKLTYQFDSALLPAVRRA
In the next experiment the target is T6, ELK3 (Homo sapiens, UniProt P41970 1-407).
T6 sequence: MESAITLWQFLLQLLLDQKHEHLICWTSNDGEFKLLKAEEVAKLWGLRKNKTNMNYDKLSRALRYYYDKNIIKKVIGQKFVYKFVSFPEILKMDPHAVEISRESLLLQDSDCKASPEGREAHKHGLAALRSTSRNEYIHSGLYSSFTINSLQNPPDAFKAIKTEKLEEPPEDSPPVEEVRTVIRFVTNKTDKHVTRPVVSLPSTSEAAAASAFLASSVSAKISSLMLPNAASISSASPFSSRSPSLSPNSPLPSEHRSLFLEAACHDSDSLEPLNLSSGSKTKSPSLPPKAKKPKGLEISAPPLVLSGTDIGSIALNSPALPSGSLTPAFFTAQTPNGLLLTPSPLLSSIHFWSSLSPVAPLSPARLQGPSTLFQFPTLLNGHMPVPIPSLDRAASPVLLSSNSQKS
The essentials:
as §1

Another experiment has as its target T7, FEV (Homo sapiens, UniProt Q99581 1-238).
T7 sequence: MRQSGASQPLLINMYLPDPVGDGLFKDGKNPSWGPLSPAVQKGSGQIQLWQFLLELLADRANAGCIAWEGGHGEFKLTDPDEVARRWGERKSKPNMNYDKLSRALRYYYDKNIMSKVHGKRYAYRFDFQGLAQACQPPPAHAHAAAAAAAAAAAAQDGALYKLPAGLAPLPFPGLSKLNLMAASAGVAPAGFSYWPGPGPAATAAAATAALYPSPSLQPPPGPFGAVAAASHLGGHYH
An outline of the steps: as §1

The next experiment addresses ETV5 (Homo sapiens, UniProt P41161 1-510). The essentials:
as §1

The next experiment deals with T8, SPIC (Homo sapiens, UniProt Q8N5J4 1-248).
T8 sequence: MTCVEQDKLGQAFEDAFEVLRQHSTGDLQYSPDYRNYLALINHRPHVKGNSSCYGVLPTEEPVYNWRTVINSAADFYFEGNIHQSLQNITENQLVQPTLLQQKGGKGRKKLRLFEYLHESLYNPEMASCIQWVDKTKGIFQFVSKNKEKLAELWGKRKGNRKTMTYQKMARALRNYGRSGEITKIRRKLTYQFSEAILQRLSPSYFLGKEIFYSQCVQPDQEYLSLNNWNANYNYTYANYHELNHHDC
An outline of the steps:
as §1

In the next experiment the target is ELF4 (Homo sapiens, UniProt Q99607 1-663). The essentials: as §1
ELF4, sequence (Q99607 whole entry): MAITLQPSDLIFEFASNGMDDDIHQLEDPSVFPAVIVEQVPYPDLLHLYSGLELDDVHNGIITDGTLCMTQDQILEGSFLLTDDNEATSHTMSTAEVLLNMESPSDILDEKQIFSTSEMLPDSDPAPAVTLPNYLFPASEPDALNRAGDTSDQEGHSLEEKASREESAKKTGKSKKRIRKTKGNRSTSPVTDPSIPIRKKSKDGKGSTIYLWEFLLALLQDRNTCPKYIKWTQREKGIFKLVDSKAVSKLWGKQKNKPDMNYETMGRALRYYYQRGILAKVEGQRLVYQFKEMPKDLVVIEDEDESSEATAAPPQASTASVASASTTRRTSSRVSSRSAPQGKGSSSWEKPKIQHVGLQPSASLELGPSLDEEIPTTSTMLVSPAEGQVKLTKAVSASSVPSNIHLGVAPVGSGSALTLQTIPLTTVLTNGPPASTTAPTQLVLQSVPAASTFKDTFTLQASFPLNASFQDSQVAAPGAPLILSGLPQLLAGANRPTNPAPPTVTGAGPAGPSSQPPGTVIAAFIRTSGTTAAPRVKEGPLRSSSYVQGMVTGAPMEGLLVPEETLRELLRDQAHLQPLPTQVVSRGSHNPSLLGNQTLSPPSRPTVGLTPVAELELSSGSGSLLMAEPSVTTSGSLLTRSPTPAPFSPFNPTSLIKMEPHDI
For a further experiment, the target named is T9, ELK4 (Homo sapiens, UniProt P28324-2 1-405).
T9 sequence: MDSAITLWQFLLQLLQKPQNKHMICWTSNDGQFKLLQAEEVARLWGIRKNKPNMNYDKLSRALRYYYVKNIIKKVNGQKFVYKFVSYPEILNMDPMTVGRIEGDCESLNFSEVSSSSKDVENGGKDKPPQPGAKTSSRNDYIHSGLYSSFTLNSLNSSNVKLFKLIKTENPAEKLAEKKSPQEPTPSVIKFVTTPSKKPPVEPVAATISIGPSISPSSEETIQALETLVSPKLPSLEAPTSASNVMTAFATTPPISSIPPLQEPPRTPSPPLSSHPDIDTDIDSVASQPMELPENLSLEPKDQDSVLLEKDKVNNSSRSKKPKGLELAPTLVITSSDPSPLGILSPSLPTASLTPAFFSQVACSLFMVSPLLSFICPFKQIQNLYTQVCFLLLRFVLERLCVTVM
An outline of the steps:
as §1

The next experiment deals with T10, ETV2 (Homo sapiens, UniProt O00321 1-342).
T10 sequence: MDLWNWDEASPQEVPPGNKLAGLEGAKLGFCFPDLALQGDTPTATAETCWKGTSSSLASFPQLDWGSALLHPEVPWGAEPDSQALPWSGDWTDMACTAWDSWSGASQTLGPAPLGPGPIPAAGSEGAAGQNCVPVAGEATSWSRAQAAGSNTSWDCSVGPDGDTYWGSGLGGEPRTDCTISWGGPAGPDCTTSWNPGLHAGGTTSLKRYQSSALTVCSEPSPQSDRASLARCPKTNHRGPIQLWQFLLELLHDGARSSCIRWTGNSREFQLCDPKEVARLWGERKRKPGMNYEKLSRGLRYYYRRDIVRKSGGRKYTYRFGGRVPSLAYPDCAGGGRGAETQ
An outline of the steps: as §1

The target of the next experiment is T11, ELF3 (Homo sapiens, UniProt P78545 1-371).
T11 sequence: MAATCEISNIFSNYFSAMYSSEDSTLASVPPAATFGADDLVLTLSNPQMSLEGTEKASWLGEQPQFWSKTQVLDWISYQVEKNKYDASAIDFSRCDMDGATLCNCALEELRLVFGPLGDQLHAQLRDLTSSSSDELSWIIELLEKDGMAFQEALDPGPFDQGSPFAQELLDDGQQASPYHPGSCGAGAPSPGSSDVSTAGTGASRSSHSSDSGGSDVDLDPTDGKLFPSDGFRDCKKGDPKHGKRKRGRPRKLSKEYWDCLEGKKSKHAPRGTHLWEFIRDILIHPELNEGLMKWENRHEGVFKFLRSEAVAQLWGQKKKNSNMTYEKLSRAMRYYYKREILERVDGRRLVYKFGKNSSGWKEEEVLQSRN
An outline of the steps: as §1

A further experiment has as its target ETV1 (Homo sapiens, UniProt P50549 1-477). An outline of the steps: as §1

ETV5, sequence (P41161 whole entry): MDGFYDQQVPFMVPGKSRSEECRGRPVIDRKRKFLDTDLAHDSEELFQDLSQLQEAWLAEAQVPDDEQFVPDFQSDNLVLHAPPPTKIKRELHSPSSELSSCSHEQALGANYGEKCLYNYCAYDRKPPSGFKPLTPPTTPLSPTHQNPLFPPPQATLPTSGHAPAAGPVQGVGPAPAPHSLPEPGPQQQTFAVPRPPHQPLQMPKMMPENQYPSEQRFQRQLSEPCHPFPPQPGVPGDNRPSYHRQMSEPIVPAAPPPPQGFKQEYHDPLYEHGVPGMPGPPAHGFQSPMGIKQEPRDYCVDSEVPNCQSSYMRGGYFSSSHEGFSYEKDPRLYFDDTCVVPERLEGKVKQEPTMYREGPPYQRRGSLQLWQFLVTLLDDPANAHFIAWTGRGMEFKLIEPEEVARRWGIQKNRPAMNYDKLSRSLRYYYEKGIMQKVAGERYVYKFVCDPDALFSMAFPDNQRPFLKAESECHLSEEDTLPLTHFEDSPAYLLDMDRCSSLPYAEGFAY
ELF1, sequence (P32519 whole entry): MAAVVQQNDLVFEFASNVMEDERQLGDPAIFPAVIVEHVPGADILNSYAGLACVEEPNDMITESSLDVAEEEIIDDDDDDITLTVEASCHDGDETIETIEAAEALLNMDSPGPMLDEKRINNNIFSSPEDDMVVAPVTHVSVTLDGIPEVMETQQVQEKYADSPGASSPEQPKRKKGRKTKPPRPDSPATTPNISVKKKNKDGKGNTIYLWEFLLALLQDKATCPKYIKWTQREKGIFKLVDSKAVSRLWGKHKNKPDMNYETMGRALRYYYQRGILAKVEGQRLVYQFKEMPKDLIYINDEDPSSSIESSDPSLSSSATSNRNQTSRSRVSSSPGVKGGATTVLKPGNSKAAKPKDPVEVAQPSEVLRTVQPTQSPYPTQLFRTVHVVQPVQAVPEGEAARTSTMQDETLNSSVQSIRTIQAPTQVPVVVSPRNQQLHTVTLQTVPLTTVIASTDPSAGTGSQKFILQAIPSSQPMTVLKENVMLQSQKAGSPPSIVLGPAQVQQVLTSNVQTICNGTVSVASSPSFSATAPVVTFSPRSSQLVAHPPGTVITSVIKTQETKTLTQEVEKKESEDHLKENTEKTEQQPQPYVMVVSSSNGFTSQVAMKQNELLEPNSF
ETV1, sequence (P50549 whole entry): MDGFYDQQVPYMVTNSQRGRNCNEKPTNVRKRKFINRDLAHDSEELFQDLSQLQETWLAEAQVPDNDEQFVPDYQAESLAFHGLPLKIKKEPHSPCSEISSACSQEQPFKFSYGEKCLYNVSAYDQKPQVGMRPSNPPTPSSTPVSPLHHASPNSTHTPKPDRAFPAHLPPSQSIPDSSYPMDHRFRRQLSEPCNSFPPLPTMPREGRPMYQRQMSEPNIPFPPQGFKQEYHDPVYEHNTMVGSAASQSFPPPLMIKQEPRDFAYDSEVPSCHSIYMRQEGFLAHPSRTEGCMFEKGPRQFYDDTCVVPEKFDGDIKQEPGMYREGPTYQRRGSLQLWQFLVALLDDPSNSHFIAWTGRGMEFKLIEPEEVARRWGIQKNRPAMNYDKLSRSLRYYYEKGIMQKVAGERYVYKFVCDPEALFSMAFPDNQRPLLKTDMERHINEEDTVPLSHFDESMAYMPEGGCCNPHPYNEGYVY

GCGTTT: the binding signal with FLI1 was 1.1 fold enrichment (6-mer frequency, TF over GST control); in the experiment with ELK1, 1.04 fold enrichment (6-mer frequency, TF over GST control); in the experiment with GABPA, 1.11 fold enrichment (6-mer frequency, TF over GST control); with ERG, 1.14 fold enrichment (6-mer frequency, TF over GST control); in the experiment with ELF1 it was 1.08 fold enrichment (6-mer frequency, TF over GST control); with EHF, 1.14 fold enrichment (6-mer frequency, TF over GST control). Also, the binding signal is 1.05 fold enrichment (6-mer frequency, TF over GST control) with SPI1; 1.13 fold enrichment (6-mer frequency, TF over GST control) with SPIB; 1.2 fold enrichment (6-mer frequency, TF over GST control) with ELK3; 1.18 fold enrichment (6-mer frequency, TF over GST control) with FEV; 1.09 fold enrichment (6-mer frequency, TF over GST control) with ETV5; 1.15 fold enrichment (6-mer frequency, TF over GST control) in the experiment with SPIC. In addition, the binding signal with ELF4 was 1.13 fold enrichment (6-mer frequency, TF over GST control); with ELK4, 1.16 fold enrichment (6-mer frequency, TF over GST control); with ETV2, 1.11 fold enrichment (6-mer frequency, TF over GST control); in the experiment with ELF3, 1.15 fold enrichment (6-mer frequency, TF over GST control).
In the case of CAACAA, the binding signal is 1.08 fold enrichment (6-mer frequency, TF over GST control) with FLI1; 1.08 fold enrichment (6-mer frequency, TF over GST control) with ELK1; 1.1 fold enrichment (6-mer frequency, TF over GST control) in the experiment with GABPA; 1.01 fold enrichment (6-mer frequency, TF over GST control) with ERG; 1.06 fold enrichment (6-mer frequency, TF over GST control) with ELF1; 1.05 fold enrichment (6-mer frequency, TF over GST control) with EHF. Also, the binding signal is 1.02 fold enrichment (6-mer frequency, TF over GST control) in the experiment with SPI1; 1.12 fold enrichment (6-mer frequency, TF over GST control) with ELK3; 1.05 fold enrichment (6-mer frequency, TF over GST control) in the experiment with FEV; 1.02 fold enrichment (6-mer frequency, TF over GST control) with ETV5; 1.06 fold enrichment (6-mer frequency, TF over GST control) with SPIC; 1.13 fold enrichment (6-mer frequency, TF over GST control) with ELF4. The binding signal was 1.02 fold enrichment (6-mer frequency, TF over GST control) in the experiment with ELK4; 1.08 fold enrichment (6-mer frequency, TF over GST control) with ETV2; 1.2 fold enrichment (6-mer frequency, TF over GST control) with ELF3; 1.05 fold enrichment (6-mer frequency, TF over GST control) with ETV1.

For the origin of these results see paper PMC7862700, “An all-to-all approach to the identification of sequence-specific readers for epigenetic DNA modifications on cytosine”.
